From PubChem
Hits are enriched below; roughly 5.7% of the tested compounds scored in any of these assays.
HT1080 IDH1KD tx: toxicity to HT-1080 IDH1 knockdown cells (counter line) | HT-1080 IDH1 knockdown viability, ATP luminescence, 48 h | Potency, µM (titrated, usually from 46.1 µM), hits mostly cytotoxic | 2% of 360,000 active | AID 686971
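Cytotoxicity counter-line: IDH1KD HT-1080, 48 h, CellTiter-Glo. Curves classed by r2, magnitude and activity.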
KB-3-1 tox: kills parental KB-3-1 adenocarcinoma cells; KB-3-1 viability, CellTiter-Glo ATP luminescence, 72 h; Potency, µM (series often up to 46.1 µM), usual class: cytotoxic; 1.4% of 400,000 active; also: nearly all actives have a fitted effect of over 60% in size
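Cytotoxicity in the drug-sensitive parental line KB-3-1 was scored as loss of CellTiter-Glo luminescence following 72 h incubation with compound. Values come from curve fitting of normalized concentration-response data.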
KB-V1 cytotox: KB-V1 MDR subline cytotoxicity; 3.4% of 400,000 active; Potency, µM (top dose mostly 46.1 µM), most hits filed as cytotoxic; KB-V1 MDR cells viability, CellTiter-Glo, 72 h; AID 1347076; also: nearly all actives have a fitted effect of over 60% in size
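Potencies derive from concentration-effect curves fitted to normalized luminescence (CellTiter-Glo) of KB-V1 cells treated for 72 h at 37 degrees C in phenol-red-free DMEM containing 10% FBS.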
HT1080-NT tox: kills 2HG-producing HT-1080-NT fibrosarcoma cells. 1.6% of 360,000 active. Potency, µM (top dose mostly 46.1 µM), hits mostly cytotoxic. HT-1080-NT fibrosarcoma viability, CellTiter-Glo ATP luminescence, 48 h;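 also: NT is the 2HG producing partner of a matched IDH1 knockdown line; nearly all actives have a fitted effect of over 55% in size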
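A 48-hour cytotoxicity screen used HT-1080-NT cells plated 2 hours before compound delivery. ATP-based CellTiter-Glo luminescence measured viability, normalized to DMSO and no-cell controls.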
Numbers stand for hits; – = inactive; ? = inconclusive; · = no result given; [ ] = another dose, or the depositor's remark. Calls follow the shape of the dose curve; as a rule, active = well fitted curve in the direction sought with a large enough effect; inconclusive = small, poorly fitted or top-dose-only effect, or another doubt; inactive = no such curve, though single readings can be large; an effect the other way counts as inactive or inconclusive.

SMILES	HT1080 IDH1KD tx	KB-3-1 tox	KB-V1 cytotox	HT1080-NT tox
O=c1[nH]c(=O)n(C2C[C@H](O)[C@@H](CO)O2)cc1C(F)(F)F (some centres not stated)	4.1µM	–	–	?
CCOC(=O)c1cc(C#N)c(Oc2ccc(F)cc2)nc1-c1ccccc1	–	–	9.2µM	–
Cc1ccc(-c2nnc(NCc3nc4ccccc4[nH]3)c3ccccc23)cc1S(=O)(=O)N1CCOCC1	–	–	–	–
O=C(NC(=S)Nc1ccccn1)c1cc(-c2ccccc2)nc2ccccc12	–	–	16µM	–
O=C1C(Cl)=C(NC(=O)c2ccccc2)C(=O)C(Cl)=C1NC(=O)c1ccccc1	8.2µM	?	?	10.3µM
CCOc1ccccc1CN1CCCC(C(=O)Nc2cccc(-n3cccn3)c2)C1 (configuration not stated)	23µM	?	–	23µM
Cc1ccc(CN2[C@H]3CCCC[C@@H]3OCCS2(=O)=O)cc1	·	–	?	·
O=C(NCCCN1CCCC1)c1cc(Sc2ccc(F)cc2)nc2ccccc12	25.9µM	–	?	20.6µM
Oc1c(C(c2ccccc2Cl)N2CCCC2)ccc2cccnc12 (configuration not stated)	?	13µM	–	?
Clc1cccc(-c2ccc(/C=N/n3cnnc3)o2)c1Cl	–	6.5µM	1.6µM	–
Cc1ccc(-c2c[n+]3c(n2-c2ccccc2)CCC3)cc1	?	1.3µM	–	?
CCOc1cc(C(=O)Nc2ccc3c(c2)OCO3)ccc1OC(F)F	–	–	21µM	–
COc1cc(C)nc(OCCNC(=O)COc2ccc(Cl)cc2C)n1	–	–	–	–
Cc1noc(NS(=O)(=O)c2ccc(NC(=O)CSc3nnc4c(n3)[nH]c3ccccc34)cc2)c1C	–	–	–	–
COc1ccc2c(c1)OC(=O)CC2c1cc(OC)c(OC)c(OC)c1 (configuration not stated)	15µM	?	–	?
COc1cc2c(NC3CCN(C)CC3)nc(N3CCCCC3)nc2cc1OCCCN(C)C	·	?	–	·
O=S(=O)(NCCc1nnc2ccc(SCc3c(F)cccc3Cl)nn12)c1ccccc1	·	–	–	·
Cc1cc(C)n(-c2nc(NCC(C)O)c3c4c(sc3n2)COC(C)(C)C4)n1 (configuration not stated)	?	–	–	?
Cc1nc(Sc2nnnn2C2CC2)c2c(-c3ccccc3)csc2n1	·	?	–	·
COc1ccc(C2=C(Nc3ccc(Br)c(C)c3)c3ccccc3C2=O)cc1	·	–	?	·
COc1cccc(CNc2sc3c(c2C(=O)Nc2ccc(OC)cc2OC)CCC3)c1	·	–	–	·
CCOC(=O)c1[nH]c2ccccc2c1NC(=O)c1ccccc1OCC	·	1.64µM	?	·
CCOC(=O)c1c(NC(=O)CSc2ncn[nH]2)sc(C(C)=O)c1C	–	–	–	–
CC(C)CC(c1nnnn1CC1CCCO1)N1CCN(c2cccc(Cl)c2)CC1 (configuration not stated)	–	?	–	–
O=C(COC(=O)CC(c1ccccc1)c1ccccc1)NCc1ccc(Cl)cc1	–	–	23µM	–
SMILES	HT1080 IDH1KD tx	KB-3-1 tox	KB-V1 cytotox	HT1080-NT tox
Cc1nn2c(N3CCN(C4CCCC4)CC3)cc(C(C)(C)C)nc2c1-c1ccccc1	–	–	–	–
CCC1=NN(C(=O)C(=O)Nc2ccc(Br)cc2)C(O)(C(F)(F)F)C1 (configuration not stated)	?	–	–	21µM
O=C(Nc1ncc2c(n1)-c1ccccc1CC2)c1cccc(Cl)c1	?	10µM	?	?
O=C(CSc1ccc(F)cc1)N1CCC(c2nc3ccccc3s2)CC1	–	–	–	–
Cc1ccc(-n2c(Cc3ccccc3)nnc2SCc2nc(-c3cccs3)no2)cc1C	·	–	–	·
CCOc1cccc2sc(Nc3nc4ccc(NC(C)=O)cc4s3)nc12	?	12µM	?	?
COc1ccc(/C=C/c2ccnc3ccccc23)cc1	·	–	–	·
O=C(Nc1ncnc2nc[nH]c12)c1ccccc1	·	?	–	·
N#CCN(C(=O)COC(=O)CCCNC(=O)c1ccc(Cl)cc1)c1ccccc1	–	–	20.6µM	–
CCOc1ccc(NC(=O)C2CC(=O)N(c3ccc(C(C)C)cc3)C2)cc1 (configuration not stated)	·	–	?	·
O=C1Nc2ccccc2N(C(=O)c2ccc3ccccc3c2)C1c1nc2ccccc2[nH]1 (configuration not stated)	?	?	16µM	?
COc1ccc2c(c1)CCc1c(C(=O)N3CCCc4ccccc43)noc1-2	?	21µM	7.3µM	?
COc1ccc(-c2coc3c2c(C)cc2oc(=O)c(CC(=O)O)c(C)c23)cc1	·	–	–	·
O=C(NCc1nc(-c2ccc(C(F)(F)F)cc2)no1)Nc1ccc(OC(F)(F)F)cc1	?	?	?	26µM
CCOc1ccc(NC(=O)Cn2c(=O)n(CCC(=O)NCCc3ccccc3)c(=O)c3ccccc32)cc1	·	–	–	·
COc1cc(C2c3c(-c4cc(C)ccc4O)n[nH]c3C(=O)N2CCCO)ccc1OCCC(C)C (configuration not stated)	·	–	–	·
COc1ccc(NC(=O)CC2C(=O)N(c3ccc(C)cc3)C(=O)N2Cc2ccc(C)cc2)cc1 (configuration not stated)	·	–	–	·
CCOC(=O)c1cccc(NC(=O)CN2C(=O)c3ccccc3Sc3ncccc32)c1	·	–	–	·
COc1ccc2cc(C(=O)N/N=C/c3cc(OC)c(OC)c(OC)c3)[nH]c2c1	–	–	–	–
O=C(Nc1ccn(Cc2c(F)c(F)cc(F)c2F)n1)c1ccc(COc2ccc(Cl)cc2Cl)o1	–	–	8.2µM	–
CCN(CC)S(=O)(=O)c1cccc(NC(=O)COc2ccc(Cl)cc2Br)c1	–	?	21µM	–
CN1CCc2c(OCC(=O)N3CCCc4ccccc43)cccc2C1=O	–	–	?	–
O=C1c2ccccc2-c2cccc(NS(=O)(=O)c3ccc(C(F)(F)F)cc3)c21	–	?	23.1µM	–
CCOC(=O)CSC1=C(C#N)C(c2ccc3c(c2)OCO3)CC(=O)N1 (configuration not stated)	9.2µM	7.3µM	?	16µM
O=C(NC1CCCCC1)c1c[nH]c2ccc(S(=O)(=O)Nc3ccccc3F)cc2c1=O	·	?	–	·
SMILES	HT1080 IDH1KD tx	KB-3-1 tox	KB-V1 cytotox	HT1080-NT tox
O=C1c2c(-c3ccc(Br)cc3)noc2CCN1Cc1cn(C2CCCC2)nn1	?	?	21µM	–
CCC(C)NC(=O)c1ccc2nc(CCc3ccccc3)oc2c1 (configuration not stated)	·	–	–	·
S=C(NCCCc1cnc[nH]1)NCCCN(Cc1ccc(Cl)cc1)c1ccc(-c2ccccc2)cn1	·	?	–	·
Cc1ccc(-n2cc(CNCCCn3ccnc3C)c(-c3ccc(F)cc3)n2)cc1	?	?	21µM	21µM
NC(N)=N/N=C/c1ccccc1	–	–	–	–
CCCCc1ccc(NC(=S)NCc2cccnc2)cc1	–	?	14.6µM	–
CCN(CC)C(=O)CN1C(=O)C2(OCC(C)(C)CO2)c2ccccc21	–	–	16µM	–
CC(C)OC(=O)C(C(=O)C(F)(F)F)c1cc(NS(=O)(=O)c2ccc3ccccc3c2)c2ccccc2c1O (configuration not stated)	12µM	–	–	8.2µM
NC(Cc1ccccc1)c1csc(NC(=O)Nc2ccccc2Oc2ccccc2)n1 (configuration not stated)	?	–	?	?
